DT40 TDP1 CPT = growth inhibition of DT40 Tdp1-/-;hTDP1 cells with camptothecin (screen for TDP1 inhibitors); chicken DT40 Tdp1-/-;hTDP1 cells + 20 nM CPT, ATP luminescence, 48 h; Potency, µM (doses to about 46.2 µM), for inactives: at the highest dose activity change, negative = growth inhibition, usual class: inhibitors; 420,000 compounds, 12% hits; also: % is scaled to controls: 0 for no effect and ±100 for the full control effect; nearly all actives have a fitted effect of over 55% in size
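Cell growth measured by CellTiter-Glo luminescence after a minimum 48 h, 37 C compound exposure with 20 nM CPT in Tdp1-knockout DT40 cells stably expressing hTDP1, seeded 400/well; qHTS titration format.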
HepG2 viability = kills HepG2 cells in TGF-b inhibitor counter-screen. Potency, µM (top dose mostly 46.1 µM), for the others: top-dose activity change, negative = cytotoxicity, actives largely listed as cytotoxic. AID 588856. HepG2 CAGA-GFP viability, ATP luminescence, 18 h. 410,000 compounds, 0.76% hits
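CellTiter-Glo luminescence gave cytotoxicity after 18 hours at 37 degrees C. The cells were HepG2 CAGA-GFP in 1% FBS DMEM, stimulated with 500 pg/mL TGF-beta after compound addition. %Activity was normalised to no-cell wells (complete cell-killing) and DMSO (no toxicity), and curves were fitted and classified.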
HT1080NT lethal = kills 2HG-producing HT-1080-NT fibrosarcoma cells | HT-1080-NT fibrosarcoma viability, CellTiter-Glo ATP luminescence, 48 h | 360,000 compounds, 1.6% hits | Potency, µM (highest dose often 46.1 µM), for inactives: at the top dose activity, negative = less viability, usual class: cytotoxic;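 also: NT is the 2HG producing partner of a matched IDH1 knockdown line; 0% = DMSO-treated cells and -100% = media-only wells without cells; nearly all actives have a fitted effect of over 55% in size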
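Read-out is CellTiter-Glo luminescence after 10 minutes at room temperature, following 48 hours' compound treatment of HT-1080-NT cells (750 cells/well, RPMI, 5% FBS, 37 degrees C).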
HT1080 IDH1KD tx = kills HT-1080 cells with IDH1 knockdown; Potency, µM (highest dose often 46.1 µM), without a hit: at the highest dose activity, negative = toxicity, hits mostly cytotoxic; AID 686971; 360,000 compounds, 2% hits; HT-1080 IDH1 knockdown viability, ATP luminescence, 48 h;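 also: 0% = DMSO wells and -100% = cell-free medium wells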
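Knockdown cells (IDH1KD HT-1080) received compounds 2 h after plating at 750 cells/well and were kept 48 h at 37 °C in 5% FBS RPMI. A CellTiter-Glo luminescence read gave % activity for curve fitting.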
TDP1 cell noCPT = qHTS for Inhibitors of human tyrosyl-DNA phosphodiesterase 1 (TDP1): qHTS in cells in absence of CPT; DT40 Tdp1-/- hTDP1 cells, no CPT, ATP luminescence, 48 h; Potency, µM (series often up to 46.2 µM), inactives show at the highest dose activity change, negative = growth inhibition, actives largely listed as inhibitors; 420,000 compounds, 15% hits; also: % is scaled to controls: 0 for no effect and ±100 for the full control effect; nearly all actives have a fitted effect of over 55% in size
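DT40 Tdp1-/-;hTDP1 cells, no CPT (DMSO vehicle only), 400 cells/well; compounds pin-transferred; ≥48 hr, 37 °C; CellTiter-Glo 30 min RT dark, luminescence read.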
TGFb inhibitor = TGF-b pathway inhibition; HepG2 CAGA-GFP TGF-b/SMAD3 reporter, GFP fluorescence, 18 h; TGF-beta stimulated, 500 pg/mL final; Potency, µM (highest dose often 46.1 µM), inactives show at the top dose activity, negative = inhibition, most hits filed as inhibitors; 410,000 compounds, 1.2% hits; also: % is scaled to controls: 0 for no effect and ±100 for the full control effect; nearly all actives have a fitted effect of over 65% in size
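Smad-responsive CAGA-GFP expression was quantified in HEPG2 cells exposed to compounds and 500 pg/mL final TGF-beta for 18 h at 37 degrees C; unstimulated wells defined full inhibition.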
An asterisk follows results filed as active; ? = inconclusive; · = no result shown. This is a sample that favours compounds with a hit; in the whole collection about 17% have one here. Calls follow the shape of the dose curve; as a rule, active = well fitted curve in the direction sought with a large enough effect; inconclusive = small, poorly fitted or top-dose-only effect, or another doubt; inactive = no such curve, though single readings can be large; an effect the other way counts as inactive or inconclusive. Potency is read from the fitted curve at half-maximal effect.

SMILES | DT40 TDP1 CPT | HepG2 viability | HT1080NT lethal | HT1080 IDH1KD tx | TDP1 cell noCPT | TGFb inhibitor
Cn1c(N)c(-c2ccccc2)c2ccc([N+](=O)[O-])cc2c1=O | ? | -8.5% | ? | ? | ? | 58.4%
O=c1[nH]c(N/N=C/c2ccc(O)cc2)nc2ccccc12 | 25.9µM* | -8.4% | 0.1% | -0.2% | 23.1µM* | -16.1%
O=S(=O)(NC1c2cccc3cccc(c23)C1N1CCNCC1)c1ccc(Cl)cc1 (stereo unspecified) | 13µM* | -63.3% | 18.4µM* | 20.6µM* | 11.6µM* | ?
COc1ccc(C(=O)Nc2cccc(/C=C/c3nc4ccccc4c(=O)[nH]3)c2)cc1 | 9.2µM* | -76.2% | ? | ? | 6.51µM* | ?
COc1ccc(N2CCN(Cc3nc4c(c(=O)[nH]c(=O)n4C)n3CC(C)C)CC2)cc1 | -5.1% | -7.8% | · | · | -6.9% | -16.0%
Nc1ccc(C(=O)N/N=C\c2cc(N=Nc3cccc4ccccc34)ccc2O)cc1 | 5.17µM* | -10.2% | ? | 11.6µM* | 4.61µM* | -31.1%
COc1ccc(N(CC(O)Cn2c3ccccc3c3ccccc32)S(=O)(=O)c2ccccc2)cc1 (stereo unspecified) | ? | -33.9% | -25.1% | ? | ? | ?
CC(=O)c1cc2cccc(OC3(C)CCN(Cc4ccc(-c5ccccn5)cc4)C3)c2o1 (stereo unspecified) | ? | -23.1% | -1.3% | -1.9% | 18.4µM* | 1.2%
COC(=O)Cc1[nH]n(-c2nc3ccccc3s2)c(=O)c1C(C)=Nc1ccc(Cl)cc1 | 10.3µM* | -9.2% | ? | -23.6% | 20.6µM* | -12.2%
Cc1ccccc1CN1CCN(S(=O)(=O)c2ccc(F)cc2)CC1 | ? | -3.2% | -3.1% | 1.2% | ? | 2.1%
Cn1nnc2c(N3CCN(c4ccccc4Cl)CC3)ncnc21 | ? | -34.7% | · | · | ? | 33.2%
COc1ccccc1N(CC(O)CN1CCCCC1)S(=O)(=O)c1ccc(C)cc1 (stereo unspecified) | 10.3% | -16.4% | -3.1% | 6.7% | -16.4% | 9.4%
CCN1CCN(Cc2ccc(NC(=O)c3cc(NC(=O)c4cnn(-c5ccccc5)c4N)cc(OC)c3)cc2C(F)(F)F)CC1 | 20.6µM* | -78.6% | ? | 18.4µM* | 20.6µM* | ?
COc1cccc(-c2cc(NCc3cccnc3)ncn2)c1 | 11.3% | · | · | · | 0.0% | ·
Cc1cc(C)cc(CC(=O)N2CCC2(C)C(=O)NS(=O)(=O)c2cccc(OC(F)F)c2)c1 (stereo unspecified) | 17.6% | 0.8% | 14.6% | 3.2% | -8.0% | 3.5%
CCCC1(C2CCCC2)NC(=O)NC1=O (stereo unspecified) | -3.9% | 8.8% | 7.2% | 6.7% | -4.1% | 0.8%
CC(NS(=O)(=O)c1c(N)n(C)c(=O)n(C)c1=O)c1ccccc1 (stereo unspecified) | -0.8% | 0.0% | 0.9% | -6.8% | ? | -1.8%
COc1cc(OC)c(OC)cc1CNC(=O)CCN1C(=O)c2cccc([N+](=O)[O-])c2C1=O | 1.9% | 16.0% | 0.6% | 2.9% | -5.1% | -1.2%
CCOC(=O)c1ccc2c(c1)nc(SC(C)C(=O)NCC1CCCO1)n2CC (stereo unspecified) | -3.7% | -8.4% | -0.9% | -1.2% | -24.9% | 9.9%
Cc1[nH]c2ccccc2c1C(=O)C(=O)N1CCN(c2ccccc2F)CC1 | -0.5% | 32.2% | 15.8% | -0.4% | ? | 0.4%
CC(C)(C)OC(=O)N(Cc1ccccc1)Cc1ccccc1OCc1cccc(NC(=O)C2CCC2)c1 | ? | -17.4% | -0.8% | -11.0% | 16.4µM* | -18.9%
O=C(NN1C(=O)c2ccccc2NC1c1ccc([N+](=O)[O-])o1)c1ccc([N+](=O)[O-])cc1 (stereo unspecified) | 18.4µM* | -39.9% | ? | ? | 8.2µM* | ?
O=C(Nc1cccc(C(F)(F)F)c1)c1ccc2sc([C@H]3C[C@H](O)[C@@H](CO)O3)nc2c1 | ? | -20.3% | ? | ? | 23.1µM* | 1.2%
COc1cccc(NC(=O)Cn2nnc(-c3nc(-c4ccccc4)no3)c2N)c1 | ? | -27.3% | · | · | 18.4µM* | ?
O=c1cnn(Cc2ccc(Cl)c(Cl)c2)c2ccccc12 | 20.6µM* | -19.4% | -22.9% | -25.8% | 14.6µM* | ?
SMILES | DT40 TDP1 CPT | HepG2 viability | HT1080NT lethal | HT1080 IDH1KD tx | TDP1 cell noCPT | TGFb inhibitor
CCn1cc(CN2CCC(n3nccc3NC(=O)CCc3ccccc3)CC2)cn1 | -14.5% | -40.9% | 4.8% | -10.4% | -2.9% | -0.1%
CCOC(=O)C1=C(C)N(Cc2ccccc2)C(=O)NC1c1ccccc1OS(=O)(=O)c1ccccc1[N+](=O)[O-] (stereo unspecified) | 10.3µM* | 1.0% | 0.6% | -0.3% | 9.2µM* | ?
CC(CC(=O)N(CCC1=CCCCC1)c1c(N)n(Cc2ccccc2)c(=O)[nH]c1=O)c1ccccc1 (stereo unspecified) | 25.9µM* | -40.3% | ? | ? | 16.4µM* | -9.5%
Cc1ccc(CNC(=O)c2ccc3c(c2)CCN3S(=O)(=O)c2ccc(Br)cc2)cc1 | -17.5% | 0.1% | · | · | -23.9% | ?
Cc1csc(NC(=O)CSc2nc3[nH]ncc3c(=O)[nH]2)n1 | ? | 19.6% | -2.0% | 10.1% | 29.1µM* | -2.6%
COc1cc(/C(C)=N/NC(=O)C(O)(c2ccccc2)c2ccccc2)ccc1O | ? | -2.2% | 17.6% | 18.0% | -28.8% | 3.6%
Cc1ccc2nc(-c3ccco3)c(Nc3ccc4c(c3)OCCO4)n2c1 | 16.4µM* | -11.0% | · | · | ? | -14.4%
COC(=O)/C=C/C(=O)Nc1ccc(O)c(Cl)c1 | ? | 5.6% | -23.9% | -19.3% | ? | ?
Cc1ccc(/C=C/c2onc(C)c2S(=O)(=O)N2CCC(C(=O)N3CCCCC3)CC2)cc1 | ? | -19.4% | -6.3% | -4.7% | ? | -10.9%
Cc1cc(C(=O)CSc2nnc(Nc3ccccc3)s2)c(C)n1CC1CCCO1 (stereo unspecified) | 11.6µM* | -9.9% | 0.3% | -5.5% | ? | ?
Clc1ccc(-n2ncc3c(N4CCCC4)ncnc32)cc1 | 15.5% | -24.1% | 5.1% | 1.6% | -10.2% | 12.7%
O=C(CCCSc1ccccc1)Nc1nc(-c2ccccn2)cs1 | 29.1µM* | -0.3% | -11.5% | -8.7% | 16.4µM* | -20.0%
C[C@@H](CN1CC(=O)NC(=O)C1)N1CC(=O)NC(=O)C1 | -8.1% | · | · | · | ? | ·

Screening data deposited in PubChem by National Center for Advancing Translational Sciences (NCATS).
